Compound activity: PubChem, National Center for Advancing Translational Sciences (NCATS)
The list is not random: actives were taken first. Their share in the collection is about 7.7%.
FBPA Giardia inh: Giardia lamblia aldolase inhibition; Potency, µM (top dose mostly 59.6 µM), for inactives: top-dose activity, negative = inhibition, usual class: inhibitors; actives 0.71% (n = 290,000); AID 2451; purified Giardia FBPA; A8B2U2; note: potency is the fitted concentration of half-maximal effect; nearly all actives have a fitted effect of over 55% in size
Target sequence (A8B2U2 whole entry, looked up): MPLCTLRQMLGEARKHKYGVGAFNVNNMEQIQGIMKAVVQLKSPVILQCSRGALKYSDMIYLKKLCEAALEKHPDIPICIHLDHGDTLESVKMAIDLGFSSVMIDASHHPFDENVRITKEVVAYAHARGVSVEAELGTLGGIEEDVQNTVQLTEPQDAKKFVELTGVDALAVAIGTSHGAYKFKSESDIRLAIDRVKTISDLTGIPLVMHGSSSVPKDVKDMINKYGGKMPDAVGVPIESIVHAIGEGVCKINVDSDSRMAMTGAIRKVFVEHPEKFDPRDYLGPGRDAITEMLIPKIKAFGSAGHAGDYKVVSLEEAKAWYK
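40 nM FBPA preincubated 10 min at RT with compound (up to 57.5 uM final), then substrate plus GAPDH/TPI/NAD/arsenate coupling and diaphorase/resazurin added. Fluorescence read after 20 min at RT, 525/598 nm.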
RE007 growth inh: less growth of the S. pombe RE007 Vpr strain | S. pombe RE007 Vpr strain, BacTiter-Glo ATP luminescence, 24 h | actives 0.21% (n = 360,000) | Potency, µM (series often up to 92.2 µM), without a hit: top-dose activity change, negative = less growth, most hits filed as inhibitors; active = well fitted falling curve with a large enough effect; inconclusive = small, poorly fitted or top-dose-only effect; inactive = no such curve, though single readings can be large or run the other way; note: potency is the fitted concentration of half-maximal effect; nearly all actives have a fitted effect of over 50% in size
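Fission yeast RE007 carrying one integrated HIV-1 vpr copy, seeded at OD 0.01 in PMG+AL medium with 23 nL pinned compound. Grown 24 h at 30 degrees; viability read by BacTiter-Glo luminescence after 5 min.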
HCMV inh: blocks human cytomegalovirus replication; HFF cells, HCMV-luciferase reporter, 72 h; stronger effect = lower value; activity change, negative = inhibition, % at 57.5 µM; actives 4.5% (n = 410,000); AID 1259415; in the data active = activity change below about -60%; inconclusive = no clear call, values can overlap the other calls; inactive = above about -39%
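After 16 h attachment at 37C, HFF cells received test compound and HCMV-luciferase (1 PFU/cell); reporter luminescence read 72 h later, data normalized against buffer-only and known inhibitor Salinomycin.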
Tb PYK inh: blocks Trypanosoma brucei pyruvate kinase; Q57TT1; Potency, µM (highest dose often 76.8 µM), inactives show at the top dose activity, negative = inhibition, most hits filed as inhibitors; AID 624173; actives 0.12% (n = 410,000); TbPYK enzyme, Kinase-Glo Plus ATP luminescence, 45 min; note: potency is the fitted concentration of half-maximal effect; nearly all actives have a fitted effect of over 50% in size
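Readout: single end-point luminescence (Kinase-Glo Plus, 10 min). Reaction conditions were TbPYK/substrate plus 130 uM ADP, 45 min at RT, pH 7.2 TEA buffer. No-enzyme wells served as controls, and data were normalized before concentration-response fitting.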
Sm TGR block: blocks Schistosoma mansoni thioredoxin glutathione reductase; actives 3% (n = 360,000); purified TGR, DTNB reduction, TNB absorbance 405 nm; Potency, µM (top dose mostly 114 µM), for inactives: top-dose activity change, negative = inhibition, most hits filed as inhibitors; note: potency is the fitted concentration of half-maximal effect; nearly all actives have a fitted effect of over 60% in size
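TGR 20 nM + NADPH 100 uM (dispensed conc.), cpd preinc 15 min RT; start with NADPH (500 uM addition) then DTNB (15 mM addition). Kinetic TNB absorbance, 405 nm filter. Four-parameter Hill fit across titration.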
FMDV antiviral: blocks foot and mouth disease virus; FMDV antiviral cell-based qHTS; Potency, µM (highest dose often 57.9 µM), without a hit: top-dose activity change, negative = inhibition, actives largely listed as inhibitors; actives 1.2% (n = 410,000); AID 1159524; calls by dose curve; tested in HEK293T cells; note: read-out not given here; potency is the fitted concentration of half-maximal effect; nearly all actives have a fitted effect of over 45% in size
The depositor's hits bear a star. Unless noted, calls come from the whole dose curve; as a rule, active = well fitted curve in the direction sought with a large enough effect; inconclusive = small, poorly fitted or top-dose-only effect, or another doubt; inactive = no such curve, though single readings can be large; an effect the other way counts as inactive or inconclusive. % is set by controls: 0 for no effect and ±100 for the full control effect.

`CCCN(CCC)CC(O)Cn1cc(/C=C/C(=O)c2ccc(OC)cc2)c2ccccc21` (stereo not given) gave HCMV inh 8, Tb PYK inh 2%, Sm TGR block -20% and FMDV antiviral -14%.
Screening COC(=O)C1=C(C)N(Cc2cccc(C(F)(F)F)c2)C(=NCc2ccc3c(c2)OCO3)NC1c1ccc(Cl)cc1 (stereo not given) returned HCMV inh -15.
Screening COc1ccc(NCc2nnc(SCC(=O)Nc3nc(-c4ccccc4)cs3)n2-c2ccccc2)cc1 returned FBPA Giardia inh -5%, RE007 growth inh -1%, HCMV inh -82*, Tb PYK inh -2%, Sm TGR block 0% and FMDV antiviral -12%.
`c1ccc(N2CCN(c3nc4cc5c(cc4s3)OCO5)CC2)cc1` gave FBPA Giardia inh 6%, RE007 growth inh 7%, HCMV inh -20, Tb PYK inh -8%, Sm TGR block 1% and FMDV antiviral 7%.
Screening COCc1cc(C)nc2sc(C(=O)Nc3ccccc3O)c(N)c12 returned HCMV inh -24, Tb PYK inh 20%, Sm TGR block -4% and FMDV antiviral 21%.
C[C@]12c3[nH]c4ccccc4c3CCN1C(=O)C(CC(=O)NCC13CC4CC(CC(C4)C1)C3)C[C@@H]2C(=O)N1CCCCC1 (stereo not given in full) was read as RE007 growth inh 9%, HCMV inh -76*, Tb PYK inh -3% and FMDV antiviral -22%.
For C#CCNc1c2c(nc3ncnn13)CC(C)CC2 (stereo not given) the results were FBPA Giardia inh -1%, RE007 growth inh 13%, HCMV inh -101*, Tb PYK inh -2%, Sm TGR block 22µM* and FMDV antiviral -6%.
N#Cc1cc2cc3c(cc2nc1Cl)OCCO3 was read as RE007 growth inh -1%, HCMV inh 33, Tb PYK inh -3% and FMDV antiviral -7%.
Screening COC(=O)c1ccc(NC(=O)C(=O)NCC(c2cccnc2)N2CCc3ccccc32)cc1 (stereo not given) returned HCMV inh 11, Tb PYK inh 5%, Sm TGR block 2% and FMDV antiviral 11µM*.
For COc1cccc(CN2CCNC(=O)C2CC(=O)N2CCOc3ccccc3C2)c1OC (stereo not given) the results were FBPA Giardia inh 4%, RE007 growth inh -3%, HCMV inh 8, Tb PYK inh -6%, Sm TGR block -4% and FMDV antiviral 5%.
For N#Cc1c(N)n(CCc2ccc(F)cc2)c2nc3ccccc3nc12 the results were FBPA Giardia inh -27%, RE007 growth inh 10%, HCMV inh -69*, Tb PYK inh 6%, Sm TGR block 8% and FMDV antiviral -23%.
For CCOc1ccc(-c2cn3c(n2)sc2cc(C(=O)NC(C)C45CC6CC(CC(C6)C4)C5)ccc23)cc1 (stereo not given) the results were Tb PYK inh -1%, Sm TGR block 7% and FMDV antiviral -7%.
For CCc1nc(N)nc(N)c1-c1ccc(N(C)Cc2ccccc2)c([N+](=O)[O-])c1 the results were RE007 growth inh 6%, HCMV inh -97*, Tb PYK inh -3% and FMDV antiviral 22µM*.
`COc1ccc(C(=O)NCC2Cc3c(F)ccc(-c4nc(C)cnc4C)c3O2)cc1F` (stereo not given) gave FMDV antiviral -5%.
Screening CCC(=O)C1=C(c2cccc(OC)c2)N(C(=O)CC)n2c(nnc2C2CCCCC2)S1 returned HCMV inh -92*, Tb PYK inh 16%, Sm TGR block 11% and FMDV antiviral -19%.
Cn1ncc2c(Nc3ccc(Cl)cc3)ncnc21 was read as FBPA Giardia inh -8%, RE007 growth inh -24%, HCMV inh active, Tb PYK inh -1%, Sm TGR block 2% and FMDV antiviral 56%.
